Assay results published in PubChem BioAssay AID1220 (Sanford-Burnham Center for Chemical Genomics, 2008).
The campaign covered roughly 190,000 compounds. About 1,300 (0.68%) were called active. Shown is part of a subset that was picked to be rich in actives. A number with no mark means an inactive call. Cut-off read from the data, not from the text of the source: active = inhibition above about 50%; inactive = the rest.

These compounds were tested against Mannose-6-phosphate isomerase (Homo sapiens) (UniProt P34949) (assay: human PMI inhibitors, high substrate, primary screen, biochemical, fluorescence intensity, high mannose 6-phosphate (AID 1220)). Details: recombinant PMI enzyme, coupled fluorescence intensity; at 20 µM; active compounds read high.
Sequence of Mannose-6-phosphate isomerase (Homo sapiens) (P34949 whole entry, looked up): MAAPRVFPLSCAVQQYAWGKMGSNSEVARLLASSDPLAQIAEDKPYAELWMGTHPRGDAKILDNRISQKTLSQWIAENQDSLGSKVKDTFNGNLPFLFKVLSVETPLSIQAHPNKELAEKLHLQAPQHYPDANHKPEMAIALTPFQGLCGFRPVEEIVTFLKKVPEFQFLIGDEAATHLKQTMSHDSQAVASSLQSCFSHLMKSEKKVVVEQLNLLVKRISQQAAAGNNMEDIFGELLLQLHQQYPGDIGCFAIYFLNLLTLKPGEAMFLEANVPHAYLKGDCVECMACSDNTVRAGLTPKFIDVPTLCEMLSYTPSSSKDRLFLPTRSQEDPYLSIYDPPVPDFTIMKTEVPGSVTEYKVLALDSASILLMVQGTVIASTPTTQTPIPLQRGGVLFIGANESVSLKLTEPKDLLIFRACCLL
For `Cc1ccc(-c2csc(NC(=O)CSc3ncn(-c4ccccc4)n3)n2)cc1`, the inhibition was 0%. `CCC(=O)NC(NC(=S)Nc1cccc2cccnc12)C(Cl)(Cl)Cl` (stereo not given) showed an inhibition of 37.8%. In the case of `COc1ccc(C=C2C(=O)c3ccccc3C2=O)cc1O`, the inhibition is reported as 60.8% (active). Compound `O=C1C=C(Nc2cccc(O)c2)CC(c2ccco2)C1` (stereo not given) has an inhibition of 12%. `O=C(NCc1ccccc1)C1=C[C@H](c2ccc(C(F)(F)F)cc2)C[C@H](OCc2ccc(CO)cc2)O1` was tested, and the inhibition was 46.8%. In the case of `Cc1ccc(NS(=O)(=O)c2ccc(Br)s2)nc1`, the inhibition is reported as 66.2% (active). With `Cc1ccc(SC(C)C(=O)NCc2ccncc2)cc1` (stereo not given) the inhibition was 11.4%. `CN(C)CCCN(C(=O)CCc1ccccc1)c1nc2c(F)cccc2s1` was tested, and the inhibition was 4%. Compound `CCOc1ccc(C(=O)NCC(=O)Nc2ccc(N3CCOCC3)cc2)cc1OCC` has an inhibition of 3.6%. In the case of `CN(C)c1cc2c(c(N(C)C)c1)C(=O)c1ccccc1C2=O`, the inhibition is reported as 50.3% (active). Work on `O=C(c1ccc(-c2ccccc2)cc1)N1CCC(C(=O)N2CCCC2)CC1` yielded an inhibition of 5.4%. For `CC(C)CC1(C)NC(=O)N(CC(=O)NC(=O)Nc2ccc3c(c2)OCCO3)C1=O` (stereo not given), the inhibition was 7%. In the case of `CCOC(=O)c1c(-c2cccc([N+](=O)[O-])c2)csc1NC(=O)C1CCCCC1`, the inhibition is reported as 24%. `COc1cc(CNc2ccc(N3CCN(C(C)=O)CC3)cc2)ccc1OCc1ccccc1` was tested, and the inhibition was 38.7%. With `CC1(C)OC(C)(C)/C(=C/Nc2ccc(O)cc2)C1=O` the inhibition was 52.5% (active). With `O=C(CNCc1ccncc1)Nc1cc(S(=O)(=O)N2CCCCC2)ccc1Cl` the inhibition was -89%. Compound `COC(=O)c1ccc(NC(=O)C2CCCN2S(=O)(=O)c2ccc(C)cc2)cc1` (stereo not given) has an inhibition of 2.7%. `COC(=O)c1cc(C(=O)OC)cc(-n2c(C)cc(C(=O)COC(=O)CNS(=O)(=O)c3ccc(C)cc3)c2C)c1` gave an inhibition of 6.4%. With `NC(=O)CSc1cn(Cc2ccc(F)cc2)c2ccccc12` the inhibition was 12.6%. Work on `CCOC(=O)N1CCC(N(CCN(C)C)C(=S)Nc2cccc(Cl)c2)CC1` yielded an inhibition of 10.6%. Compound `CC(C)C(=O)NC(c1cccs1)c1cc([N+](=O)[O-])c2cccnc2c1O` (stereo not given) has an inhibition of 46.5%. `COc1ccccc1CN1CCCCC1C(=O)O` (stereo not given) showed an inhibition of -6.1%. With `CCOc1ccccc1NC(=O)Cn1nnc(-c2ccc(OCC)c(OCC)c2)n1` the inhibition was -1.1%. In the case of `CCC(C)C(=O)Nc1ncc2c(n1)CC(c1cccs1)CC2=O` (stereo not given), the inhibition is reported as -1.8%. Compound `C=CCN1C(=O)c2cccc3c(Br)ccc(c23)C1=O` has an inhibition of 4.2%. `COc1ccc(C(=O)CN(Cc2ccccc2)C2=NCCS2)cc1` gave an inhibition of -4.2%. With `O=c1oc(-c2ccccc2NS(=O)(=O)c2ccccc2)nc2ccccc12` the inhibition was -2.5%. `COc1cc(CN2CCN(S(=O)(=O)c3ccc(NC(C)=O)cc3)CC2)cc(OC)c1O` was tested, and the inhibition was 50.8% (active). In the case of `CC(=O)Nc1cccc(NC(=O)Nc2ccc(F)cc2F)c1`, the inhibition is reported as 19.6%. With `Cc1nnc(SCC(=O)NC2CCCCC2)n(N)c1=O` the inhibition was -2.5%. With `COc1ccc(Nc2nnc(Cc3ccc(Cl)cc3)c(=O)[nH]2)c(OC)c1` the inhibition was 19.1%. For `Cc1ccc(NC(=O)CS(=O)CC(=O)NCCCN(C)c2ccccc2)cc1` (stereo not given), the inhibition was 11.5%. `Cc1ccc(C(=O)COC(=O)c2c(C)cc(=O)oc2C)cc1[N+](=O)[O-]` was tested, and the inhibition was 58.1% (active). In the case of `Nc1cc2c(cc1C(=O)c1ccccc1F)OCCO2`, the inhibition is reported as 13.3%. `O=S(=O)(c1ccc(NC(=S)Nc2ccccc2)cc1)N1CCOCC1` showed an inhibition of -2.7%. With `Cc1cc(C)c(S(=O)(=O)/N=C2/C=C(Sc3ncn[nH]3)C(=O)c3ccccc32)cc1C` the inhibition was 90.3% (active). For `Cc1ccc(OCC(=O)c2ccc(Cl)s2)c([N+](=O)[O-])n1`, the inhibition was 55.6% (active). `COc1cc(CNc2ccc(N3CCCC3)cc2)ccc1OCc1ccccc1F` was tested, and the inhibition was 55.7% (active). In the case of `S=C(Nc1ccc2nccnc2c1)N1CCCC1`, the inhibition is reported as 35.6%. For `COC(=O)C1=C(C(=O)OC)SC(=C2C(=S)C(C)(C)N(C(=O)CC(C)C)c3ccccc32)S1`, the inhibition was 33%. Compound `CCc1ccc(C(=O)CN2C(=O)C(C)N(c3ccc(C)cc3)C2=O)cc1` (stereo not given) has an inhibition of 4.9%. `CCCCC(=O)Nc1ccc(NC(=S)NC(=O)c2cccs2)cc1OC` gave an inhibition of 14.4%. `COc1ccc(-c2oc3ncnc(N)c3c2-c2ccccc2)cc1` showed an inhibition of 5.7%. `CCSc1nc2sc3c(c2c(=O)n1C1CCCCC1)CCN(C)C3` showed an inhibition of -33.5%. `Cc1ccc(/C=C2\C(=O)ON=C2c2ccccc2)o1` gave an inhibition of 5.3%. For `Cc1onc(-c2c(F)cccc2Cl)c1C(=O)NCCO`, the inhibition was -4%. With `CC1=C(Sc2nc3ccccc3[nH]2)C(=O)NC(C)(C)C1` the inhibition was 0.2%. For `COc1cc(NC(C)CCCN)c2ncccc2c1Oc1ccccc1` (stereo not given), the inhibition was 56.6% (active). `COc1cc(/C=N/N2CCOCC2)ccc1OCc1ccccc1` showed an inhibition of -7.2%. `Cc1cc(N)n2ncc(-c3ccc(F)cc3)c2n1` was tested, and the inhibition was 6.9%. `Cc1ccc2cccc(OC(=O)c3ccc4c(c3)OCCO4)c2n1` was tested, and the inhibition was 54% (active). `O=C(O)CCSc1nnc(COc2ccc([N+](=O)[O-])cc2)n1-c1ccccc1` gave an inhibition of 7.5%. Work on `COc1ccc(NC(=O)CC2C(=O)N(C)C(=S)N2CCc2ccccc2F)cc1` (stereo not given) yielded an inhibition of 8.1%. With `O=C(c1ccccc1)N1CCOC12CCN(c1ncc(C(F)(F)F)cc1Cl)CC2` the inhibition was 2.1%. For `COc1ccc(/C=N/Nc2nnc(C)n2N)cc1OC`, the inhibition was 67.2% (active). `COc1cc(C(F)(F)F)nc(-c2ccccn2)n1` showed an inhibition of 4.9%. For `O=[N+]([O-])c1ccc(O)c2ncccc12`, the inhibition was 9%. `CCOC(=O)N1CCN(C(=O)C2CCN(Cc3nc(-c4ccccc4C)oc3C)CC2)CC1` was tested, and the inhibition was -4.9%. `COc1ccc(C=Nc2ccc3[nH]ncc3c2)c(O)c1` was tested, and the inhibition was 59.8% (active). Compound `COc1ccccc1NC(=O)NS(=O)(=O)c1ccc(C)cc1` has an inhibition of 1.2%. Compound `CCOc1ccc(C(C)NC(=O)CCC(=O)O)cc1` (stereo not given) has an inhibition of 1.9%. `Cc1nc(-c2ccc(C(=O)Nc3ccccc3F)cc2)cs1` gave an inhibition of -3.7%. Work on `CSc1ccc(C2C(C#N)=C(N)N(c3ccccc3)C3=C2C(=O)CCC3)cc1` (stereo not given) yielded an inhibition of 29.9%. `O=C(O)COc1ccccc1C(Nc1cccnc1)c1cc(Cl)c2cccnc2c1O` (stereo not given) was tested, and the inhibition was 32%. `FC(F)Oc1ccc(/C=N/c2c(-c3ccc(OC(F)F)cc3)nc3n2CCS3)cc1` showed an inhibition of 1.9%. `CC1=C(C)/C(=N/OC(=O)c2cccc([N+](=O)[O-])c2)C=CC1=O` was tested, and the inhibition was 13.4%. With `Oc1ccc2ccccc2c1C=Nc1cc(C(F)(F)F)ccc1N1CCCC1` the inhibition was 52.1% (active). `Cc1cc(NC(=O)C2CC2)ncc1NC(=O)C12CC3CC(CC(C3)C1)C2` showed an inhibition of 5.3%. For `COc1cc(-c2nc3ccccn3c2/N=C/c2ccccc2)ccc1O`, the inhibition was 14.6%. `CN1CCN(C2=CC3=CC(=C(C#N)C#N)CCC3CC2)CC1` (stereo not given) was tested, and the inhibition was 61.8% (active).
